# Data reported in paper PMC7862700, “An all-to-all approach to the identification of sequence-specific readers for epigenetic DNA modifications on cytosine”.
# What was measured:
# Assay in all cases: DAPPL (digital affinity profiling via proximity ligation, sequencing); 10 mM Tris-HCl pH 7.5, 50 mM NaCl, 1 mM DTT, 4% glycerol, room temperature, 30 min; GST-TFs on glutathione beads, 16-mer random dsDNA library, 0.1% formaldehyde crosslink after washing; high values mean tight binding
# Details in all cases: protein: recombinant; tags: N-terminal GST; dsDNA, one strand shown
# [1] = biological target: T1, FLI1 (Homo sapiens, UniProt Q01543 1-452)
# T1 sequence: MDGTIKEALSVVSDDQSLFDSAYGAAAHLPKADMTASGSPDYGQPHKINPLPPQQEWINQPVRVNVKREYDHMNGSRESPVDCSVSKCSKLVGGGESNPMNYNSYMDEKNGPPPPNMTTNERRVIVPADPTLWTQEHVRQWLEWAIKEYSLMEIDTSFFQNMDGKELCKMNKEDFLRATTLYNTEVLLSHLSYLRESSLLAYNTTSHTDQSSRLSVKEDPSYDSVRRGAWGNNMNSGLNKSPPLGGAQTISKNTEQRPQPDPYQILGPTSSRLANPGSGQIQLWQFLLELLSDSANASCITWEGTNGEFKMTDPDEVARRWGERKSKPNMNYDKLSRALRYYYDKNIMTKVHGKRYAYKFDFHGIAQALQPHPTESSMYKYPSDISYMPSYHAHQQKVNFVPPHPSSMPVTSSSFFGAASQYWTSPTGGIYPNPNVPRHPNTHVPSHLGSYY
# Method in brief: (§1)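 The binding signal reported is, for every hexamer, its read frequency for a factor over its read frequency for the tag-only sample. Reads came from pools of yeast-expressed, GST-fused human transcription factors on glutathione beads, barcoded with DNA and mixed with that sample, which were incubated with 200 nmole of a random double-stranded 16-mer DNA library in Tris/NaCl/DTT/glycerol buffer at room temperature for 30 min. After washing, the pools were crosslinked with 0.1% formaldehyde, proximity-ligated with BsaI/T4 ligase for 1 h at 37 °C, PCR-amplified and sequenced on an Illumina NextSeq500.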
# [2] = biological target: T2, ELK1 (Homo sapiens, UniProt P19419 1-428)
# T2 sequence: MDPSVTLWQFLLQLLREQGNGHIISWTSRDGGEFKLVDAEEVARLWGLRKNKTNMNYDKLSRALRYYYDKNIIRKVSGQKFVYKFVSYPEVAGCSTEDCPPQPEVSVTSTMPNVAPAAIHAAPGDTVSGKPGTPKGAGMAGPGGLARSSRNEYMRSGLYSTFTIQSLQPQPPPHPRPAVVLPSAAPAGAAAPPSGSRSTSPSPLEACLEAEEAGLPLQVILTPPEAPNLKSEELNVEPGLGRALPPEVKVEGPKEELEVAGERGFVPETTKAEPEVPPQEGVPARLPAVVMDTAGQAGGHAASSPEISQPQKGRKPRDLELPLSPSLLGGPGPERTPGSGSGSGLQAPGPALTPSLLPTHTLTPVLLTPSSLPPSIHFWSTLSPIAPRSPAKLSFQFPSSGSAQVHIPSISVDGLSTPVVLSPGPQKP
# Method in brief: as §1
# [3] = biological target: T3, GABPA (Homo sapiens, UniProt Q06546 1-454)
# T3 sequence: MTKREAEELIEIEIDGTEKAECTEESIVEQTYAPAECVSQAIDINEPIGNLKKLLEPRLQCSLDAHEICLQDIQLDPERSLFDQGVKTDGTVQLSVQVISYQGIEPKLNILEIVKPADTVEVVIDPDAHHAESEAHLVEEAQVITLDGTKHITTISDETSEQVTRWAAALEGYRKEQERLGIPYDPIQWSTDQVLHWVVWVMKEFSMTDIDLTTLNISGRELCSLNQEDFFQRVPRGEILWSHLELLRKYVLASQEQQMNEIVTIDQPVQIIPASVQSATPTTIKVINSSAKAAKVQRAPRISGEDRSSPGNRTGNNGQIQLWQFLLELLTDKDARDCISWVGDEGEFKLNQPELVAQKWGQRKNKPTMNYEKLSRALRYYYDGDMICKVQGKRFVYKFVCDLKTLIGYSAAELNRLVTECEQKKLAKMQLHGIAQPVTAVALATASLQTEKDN
# Method in brief: as §1
# [4] = biological target: T4, ERG (Homo sapiens, UniProt P11308 1-479)
# T4 sequence: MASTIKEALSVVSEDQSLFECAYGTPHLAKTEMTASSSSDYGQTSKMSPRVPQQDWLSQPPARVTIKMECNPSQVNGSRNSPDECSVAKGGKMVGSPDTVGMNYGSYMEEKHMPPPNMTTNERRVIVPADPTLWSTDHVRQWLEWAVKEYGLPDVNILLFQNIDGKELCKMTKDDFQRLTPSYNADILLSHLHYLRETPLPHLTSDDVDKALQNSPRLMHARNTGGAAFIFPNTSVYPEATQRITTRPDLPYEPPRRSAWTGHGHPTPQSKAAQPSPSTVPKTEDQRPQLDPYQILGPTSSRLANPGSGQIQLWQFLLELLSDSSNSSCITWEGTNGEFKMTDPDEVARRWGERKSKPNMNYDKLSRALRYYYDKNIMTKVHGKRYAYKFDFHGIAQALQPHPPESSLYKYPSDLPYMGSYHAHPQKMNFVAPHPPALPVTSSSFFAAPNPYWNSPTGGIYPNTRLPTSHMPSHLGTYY
# Method in brief: as §1
# [5] = biological target: ELF1 (Homo sapiens, UniProt P32519 1-619)
# Chain of ELF1 (P32519 whole entry): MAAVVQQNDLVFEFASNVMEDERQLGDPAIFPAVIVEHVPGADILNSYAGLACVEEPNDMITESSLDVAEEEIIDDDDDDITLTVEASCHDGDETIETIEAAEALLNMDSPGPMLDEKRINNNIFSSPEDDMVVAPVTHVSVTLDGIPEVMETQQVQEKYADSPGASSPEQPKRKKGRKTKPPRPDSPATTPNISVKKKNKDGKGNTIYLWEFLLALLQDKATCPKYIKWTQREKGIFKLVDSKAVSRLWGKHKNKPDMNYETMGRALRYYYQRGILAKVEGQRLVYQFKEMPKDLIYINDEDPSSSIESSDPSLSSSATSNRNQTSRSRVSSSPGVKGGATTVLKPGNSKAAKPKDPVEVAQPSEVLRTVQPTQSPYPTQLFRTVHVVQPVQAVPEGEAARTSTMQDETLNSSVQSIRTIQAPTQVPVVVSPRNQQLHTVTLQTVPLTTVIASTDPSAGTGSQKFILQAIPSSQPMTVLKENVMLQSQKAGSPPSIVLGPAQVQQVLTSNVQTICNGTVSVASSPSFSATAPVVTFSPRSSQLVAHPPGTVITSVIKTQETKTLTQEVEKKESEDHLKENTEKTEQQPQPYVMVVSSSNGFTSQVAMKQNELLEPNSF
# Method in brief: as §1
# [6] = biological target: T5, EHF (Homo sapiens, UniProt Q9NZC4 1-300)
# T5 sequence: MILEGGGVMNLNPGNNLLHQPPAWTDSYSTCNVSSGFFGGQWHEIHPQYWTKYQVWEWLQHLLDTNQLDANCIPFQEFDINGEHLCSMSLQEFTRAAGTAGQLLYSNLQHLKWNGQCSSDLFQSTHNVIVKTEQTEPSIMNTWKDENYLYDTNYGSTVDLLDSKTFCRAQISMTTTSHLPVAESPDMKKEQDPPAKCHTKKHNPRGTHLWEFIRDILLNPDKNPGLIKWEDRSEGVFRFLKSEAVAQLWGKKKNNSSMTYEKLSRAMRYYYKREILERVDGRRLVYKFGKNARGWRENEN
# Method in brief: as §1
# [7] = biological target: SPI1 (Homo sapiens, UniProt P17947 1-270)
# Method in brief: as §1
# [8] = biological target: SPIB (Homo sapiens, UniProt Q01892 1-262)
# Chain of SPIB (Q01892 whole entry): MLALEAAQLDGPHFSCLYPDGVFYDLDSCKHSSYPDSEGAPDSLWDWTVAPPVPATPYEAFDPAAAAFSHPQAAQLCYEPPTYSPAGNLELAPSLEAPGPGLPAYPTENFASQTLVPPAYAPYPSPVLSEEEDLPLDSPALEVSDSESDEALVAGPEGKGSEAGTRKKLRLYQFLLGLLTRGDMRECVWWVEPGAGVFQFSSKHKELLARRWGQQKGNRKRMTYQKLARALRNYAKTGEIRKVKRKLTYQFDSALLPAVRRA
# Method in brief: as §1
# [9] = biological target: T6, ELK3 (Homo sapiens, UniProt P41970 1-407)
# T6 sequence: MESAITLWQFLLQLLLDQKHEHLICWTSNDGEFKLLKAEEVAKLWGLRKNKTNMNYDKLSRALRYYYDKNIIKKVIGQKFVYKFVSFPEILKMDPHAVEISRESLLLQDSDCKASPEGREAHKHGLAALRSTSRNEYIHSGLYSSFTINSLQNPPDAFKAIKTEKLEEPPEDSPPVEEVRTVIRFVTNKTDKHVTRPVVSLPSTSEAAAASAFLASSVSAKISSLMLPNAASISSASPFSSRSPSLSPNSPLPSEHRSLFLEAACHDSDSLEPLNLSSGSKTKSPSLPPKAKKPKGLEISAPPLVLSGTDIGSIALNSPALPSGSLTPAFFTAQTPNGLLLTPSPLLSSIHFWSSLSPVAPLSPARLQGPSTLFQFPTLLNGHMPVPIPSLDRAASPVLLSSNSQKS
# Method in brief: as §1
# [10] = biological target: T7, FEV (Homo sapiens, UniProt Q99581 1-238)
# T7 sequence: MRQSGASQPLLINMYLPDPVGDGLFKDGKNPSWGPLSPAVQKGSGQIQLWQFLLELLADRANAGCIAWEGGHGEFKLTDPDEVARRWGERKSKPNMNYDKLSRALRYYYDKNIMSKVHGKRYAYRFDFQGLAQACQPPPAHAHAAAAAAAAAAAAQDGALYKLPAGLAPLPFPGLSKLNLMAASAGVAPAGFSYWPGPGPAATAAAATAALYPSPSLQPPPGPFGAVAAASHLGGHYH
# Method in brief: as §1
# [11] = biological target: ETV5 (Homo sapiens, UniProt P41161 1-510)
# Chain of ETV5 (P41161 whole entry): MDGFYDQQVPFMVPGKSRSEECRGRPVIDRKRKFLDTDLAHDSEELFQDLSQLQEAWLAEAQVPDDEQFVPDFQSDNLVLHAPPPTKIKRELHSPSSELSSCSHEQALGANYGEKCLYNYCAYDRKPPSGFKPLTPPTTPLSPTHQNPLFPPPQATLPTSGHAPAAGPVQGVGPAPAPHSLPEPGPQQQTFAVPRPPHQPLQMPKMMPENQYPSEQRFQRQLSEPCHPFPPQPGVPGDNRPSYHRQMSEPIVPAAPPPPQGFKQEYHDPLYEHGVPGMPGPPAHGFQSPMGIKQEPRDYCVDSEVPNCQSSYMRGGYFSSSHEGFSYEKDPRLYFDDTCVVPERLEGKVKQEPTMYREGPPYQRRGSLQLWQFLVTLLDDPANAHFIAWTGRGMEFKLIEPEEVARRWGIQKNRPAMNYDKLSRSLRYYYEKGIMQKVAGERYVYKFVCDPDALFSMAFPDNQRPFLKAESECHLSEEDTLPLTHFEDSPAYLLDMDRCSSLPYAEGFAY
# Method in brief: as §1
# [12] = biological target: T8, SPIC (Homo sapiens, UniProt Q8N5J4 1-248)
# T8 sequence: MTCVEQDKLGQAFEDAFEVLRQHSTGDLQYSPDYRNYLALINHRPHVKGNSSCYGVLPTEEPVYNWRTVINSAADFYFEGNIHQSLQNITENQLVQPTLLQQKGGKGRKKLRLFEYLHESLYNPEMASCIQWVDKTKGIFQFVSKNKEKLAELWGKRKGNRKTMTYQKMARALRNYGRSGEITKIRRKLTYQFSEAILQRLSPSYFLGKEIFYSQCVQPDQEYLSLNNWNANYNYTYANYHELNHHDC
# Method in brief: as §1
# [13] = biological target: ELF4 (Homo sapiens, UniProt Q99607 1-663)
# Chain of ELF4 (Q99607 whole entry): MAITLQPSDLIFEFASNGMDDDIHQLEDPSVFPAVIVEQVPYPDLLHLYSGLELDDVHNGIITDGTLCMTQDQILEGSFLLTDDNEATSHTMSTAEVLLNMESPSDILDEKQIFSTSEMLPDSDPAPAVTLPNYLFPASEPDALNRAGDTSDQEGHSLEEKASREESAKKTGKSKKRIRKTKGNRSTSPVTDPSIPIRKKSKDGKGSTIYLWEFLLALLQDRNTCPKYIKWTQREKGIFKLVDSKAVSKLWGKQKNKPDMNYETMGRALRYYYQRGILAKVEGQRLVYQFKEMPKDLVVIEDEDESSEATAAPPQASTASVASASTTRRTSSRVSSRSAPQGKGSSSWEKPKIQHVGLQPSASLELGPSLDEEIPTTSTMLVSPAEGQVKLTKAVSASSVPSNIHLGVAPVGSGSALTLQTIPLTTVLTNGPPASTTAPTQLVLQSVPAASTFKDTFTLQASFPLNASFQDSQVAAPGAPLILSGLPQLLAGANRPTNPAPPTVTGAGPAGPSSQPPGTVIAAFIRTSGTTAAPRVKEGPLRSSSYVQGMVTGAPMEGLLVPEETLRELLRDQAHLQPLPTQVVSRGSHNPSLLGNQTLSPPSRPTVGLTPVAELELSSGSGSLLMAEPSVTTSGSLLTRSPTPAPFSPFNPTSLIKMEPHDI
# Method in brief: as §1
# [14] = biological target: ETV1 (Homo sapiens, UniProt P50549 1-477)
# Chain of ETV1 (P50549 whole entry): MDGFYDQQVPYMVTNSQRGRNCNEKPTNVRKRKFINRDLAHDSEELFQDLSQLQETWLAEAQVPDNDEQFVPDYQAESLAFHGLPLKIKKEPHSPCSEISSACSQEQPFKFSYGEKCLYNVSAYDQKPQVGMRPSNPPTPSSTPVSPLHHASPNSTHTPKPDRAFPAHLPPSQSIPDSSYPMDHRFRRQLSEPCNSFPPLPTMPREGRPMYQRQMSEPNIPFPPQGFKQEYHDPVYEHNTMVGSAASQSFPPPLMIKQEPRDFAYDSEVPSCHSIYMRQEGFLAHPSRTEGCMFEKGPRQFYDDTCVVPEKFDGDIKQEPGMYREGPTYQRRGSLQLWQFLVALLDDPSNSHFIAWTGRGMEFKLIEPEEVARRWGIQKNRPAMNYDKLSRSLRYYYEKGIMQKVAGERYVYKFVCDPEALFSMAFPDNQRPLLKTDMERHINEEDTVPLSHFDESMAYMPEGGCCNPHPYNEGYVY
# Method in brief: as §1
# [15] = biological target: T9, ERF (Homo sapiens, UniProt P50548 1-548)
# T9 sequence: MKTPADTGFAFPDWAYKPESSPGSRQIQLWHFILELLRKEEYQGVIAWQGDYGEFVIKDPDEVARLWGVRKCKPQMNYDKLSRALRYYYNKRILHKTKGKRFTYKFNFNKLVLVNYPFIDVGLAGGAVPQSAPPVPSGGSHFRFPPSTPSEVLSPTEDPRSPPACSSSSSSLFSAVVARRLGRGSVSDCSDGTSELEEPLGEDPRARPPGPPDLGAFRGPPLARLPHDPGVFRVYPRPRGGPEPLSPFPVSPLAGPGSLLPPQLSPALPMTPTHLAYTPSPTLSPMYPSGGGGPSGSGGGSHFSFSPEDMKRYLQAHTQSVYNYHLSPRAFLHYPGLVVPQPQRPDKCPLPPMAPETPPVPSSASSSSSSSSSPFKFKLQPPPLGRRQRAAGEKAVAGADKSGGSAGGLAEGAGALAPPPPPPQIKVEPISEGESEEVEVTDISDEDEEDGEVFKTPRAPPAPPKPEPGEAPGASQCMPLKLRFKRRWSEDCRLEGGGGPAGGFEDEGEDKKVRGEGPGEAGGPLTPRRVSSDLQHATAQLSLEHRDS
# Method in brief: as §1
# [16] = biological target: T10, ETS2 (Homo sapiens, UniProt P15036 1-469)
# T10 sequence: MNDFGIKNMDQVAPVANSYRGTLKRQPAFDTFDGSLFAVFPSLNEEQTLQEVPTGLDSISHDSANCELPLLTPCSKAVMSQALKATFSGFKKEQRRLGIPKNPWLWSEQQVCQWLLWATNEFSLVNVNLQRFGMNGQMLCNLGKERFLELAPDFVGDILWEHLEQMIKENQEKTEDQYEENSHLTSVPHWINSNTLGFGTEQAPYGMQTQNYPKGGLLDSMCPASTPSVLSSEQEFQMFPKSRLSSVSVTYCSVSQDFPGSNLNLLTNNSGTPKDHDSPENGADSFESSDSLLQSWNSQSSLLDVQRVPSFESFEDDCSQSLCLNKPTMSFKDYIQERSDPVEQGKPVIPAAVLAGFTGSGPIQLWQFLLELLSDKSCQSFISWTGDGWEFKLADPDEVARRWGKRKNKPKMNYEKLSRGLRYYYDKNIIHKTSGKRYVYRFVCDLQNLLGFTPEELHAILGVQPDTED
# Method in brief: as §1
# [17] = biological target: T11, SPDEF (Homo sapiens, UniProt O95238 1-335)
# T11 sequence: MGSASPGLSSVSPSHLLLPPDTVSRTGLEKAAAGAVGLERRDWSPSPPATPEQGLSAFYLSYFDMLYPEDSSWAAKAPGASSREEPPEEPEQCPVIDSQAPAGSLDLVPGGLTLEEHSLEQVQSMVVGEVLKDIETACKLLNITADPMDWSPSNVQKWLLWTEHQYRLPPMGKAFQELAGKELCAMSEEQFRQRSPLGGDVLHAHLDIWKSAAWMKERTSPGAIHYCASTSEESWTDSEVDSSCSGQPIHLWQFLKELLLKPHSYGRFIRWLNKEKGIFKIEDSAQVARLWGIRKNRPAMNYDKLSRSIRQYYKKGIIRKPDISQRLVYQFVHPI
# Method in brief: as §1
# [18] = biological target: T12, ETV3 (Homo sapiens, UniProt P41162-2 1-143)
# T12 sequence: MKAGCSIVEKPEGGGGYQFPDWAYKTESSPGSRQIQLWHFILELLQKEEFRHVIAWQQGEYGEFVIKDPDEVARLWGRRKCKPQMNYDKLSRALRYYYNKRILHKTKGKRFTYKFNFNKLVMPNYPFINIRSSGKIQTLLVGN
# Method in brief: as §1
# [19] = biological target: ETV6 (Homo sapiens, UniProt P41212 1-452)
# Chain of ETV6 (P41212 whole entry): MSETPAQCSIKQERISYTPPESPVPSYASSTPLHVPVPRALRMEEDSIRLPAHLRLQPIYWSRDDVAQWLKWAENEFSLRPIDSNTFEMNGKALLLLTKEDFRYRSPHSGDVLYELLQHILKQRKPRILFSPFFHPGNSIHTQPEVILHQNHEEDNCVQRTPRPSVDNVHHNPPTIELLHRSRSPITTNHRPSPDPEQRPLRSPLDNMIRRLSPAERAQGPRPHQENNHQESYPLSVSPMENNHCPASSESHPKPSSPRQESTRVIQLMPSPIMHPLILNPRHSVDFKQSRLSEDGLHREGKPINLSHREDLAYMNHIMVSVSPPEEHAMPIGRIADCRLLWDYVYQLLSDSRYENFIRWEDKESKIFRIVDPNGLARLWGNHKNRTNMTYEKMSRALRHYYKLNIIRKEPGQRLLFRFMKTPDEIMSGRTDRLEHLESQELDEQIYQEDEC
# Method in brief: as §1
sequence,measurement,setting,value
ATGCCG,binding signal,[1],"1.12 fold enrichment (6-mer frequency, TF over GST control)"
same,binding signal,[2],"1.13 fold enrichment (6-mer frequency, TF over GST control)"
same,binding signal,[3],"1.09 fold enrichment (6-mer frequency, TF over GST control)"
same,binding signal,[4],"1.12 fold enrichment (6-mer frequency, TF over GST control)"
same,binding signal,[5],"1.09 fold enrichment (6-mer frequency, TF over GST control)"
same,binding signal,[6],"1.16 fold enrichment (6-mer frequency, TF over GST control)"
same,binding signal,[7],"1.13 fold enrichment (6-mer frequency, TF over GST control)"
same,binding signal,[8],"1.17 fold enrichment (6-mer frequency, TF over GST control)"
same,binding signal,[9],"1.07 fold enrichment (6-mer frequency, TF over GST control)"
same,binding signal,[10],"1.16 fold enrichment (6-mer frequency, TF over GST control)"
same,binding signal,[11],"1.15 fold enrichment (6-mer frequency, TF over GST control)"
same,binding signal,[12],"1.17 fold enrichment (6-mer frequency, TF over GST control)"
same,binding signal,[13],"1.19 fold enrichment (6-mer frequency, TF over GST control)"
same,binding signal,[14],"1.11 fold enrichment (6-mer frequency, TF over GST control)"
same,binding signal,[15],"1.01 fold enrichment (6-mer frequency, TF over GST control)"
same,binding signal,[16],"1.08 fold enrichment (6-mer frequency, TF over GST control)"
same,binding signal,[17],"1.13 fold enrichment (6-mer frequency, TF over GST control)"
same,binding signal,[18],"1.24 fold enrichment (6-mer frequency, TF over GST control)"
same,binding signal,[19],"1.15 fold enrichment (6-mer frequency, TF over GST control)"
